# Measured values as given in PubChem BioAssay (NCI).
# The panel holds about 83,000 compounds, 20% with a hit somewhere; the sample as a whole holds those more often.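 For each line, cells grew in 96-well plates with the test compound present at a single concentration for 48 hours.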 Values without a mark were called inactive. Activity calls are given as the source filed them. How the source made its calls: active means growth percent below 10; inactive means the rest.
# Test system: OVCAR-5 ovarian
# Assay: NCI-60 one-dose screen, 48 h (100 = growth as untreated, 0 = no growth, -100 = all killed)
# Details: 10 µM unless noted
row,SMILES,growth
1,O=C(NNC(=O)N1c2ccccc2C=Cc2ccccc21)c1ccc2ccccc2c1,91.3%
2,CCOC(=O)C1C(=O)C=C(c2ccc(OC)cc2)CC1c1sc(N(C)Cc2ccccc2)nc1Cl (stereo not drawn),86.2%
3,CCc1cnc(=S)n(-c2ccccc2)c1,97.3%
4,CCN(CC)c1ccc2[nH]c3c(C(N)=O)cc(=O)c(=O)c=3oc2c1,15.1%
5,CC1(C)C(=O)/C(=C\c2ccc(C(F)(F)F)cc2)C[C@]2(C)[C@H]3CC[C@@H]4[C@H]5[C@H](C(=O)/C=C/c6ccc(C(F)(F)F)cc6)CC[C@]5(CO)CC[C@@]4(C)[C@]3(C)CC[C@@H]12,107%
6,O=[N+]([O-])c1ccc(Sc2ncccn2)c([N+](=O)[O-])c1,81.1%
7,CC(C)(C)OC(=O)NC(CSCc1ccccc1)C(=O)ON1C(=O)CCC1=O (stereo not drawn),106%
8,C/C(=C\c1ccc(OCC(=O)O)c(Cl)c1Cl)[N+](=O)[O-],113%
9,CC(C)CC1NC(C)(C)CO1 (stereo not drawn),114%
10,CC(NNC(C)c1ccccc1)c1ccccc1 (stereo not drawn),107%
11,CC(C)(C)n1cc(-c2ccnc(NCCCNS(=O)(=O)c3ccc(C(F)(F)F)cc3)c2)c(-c2cccc(O)c2)n1,36.1%
12,CC(C)(C)n1cc(-c2ccnc(NCCCNS(=O)(=O)c3ccc(Br)cc3)c2)c(-c2cccc(O)c2)n1,38.5%
13,Cn1cc(-c2cnc3ccc(NC(=O)Nc4ccc(F)c(Br)c4)cc3n2)cn1,51.2%
14,CC(C)(C)c1[nH]nc2c1C(c1cc3ccccc3[nH]c1=O)Nc1cc(C(=O)Nc3ccc(Cl)cc3)ccc1N2 (stereo not drawn),114%
15,O=C([O][Sn]([O]C(=O)c1ccccn1)([c]1ccccc1)[c]1ccccc1)c1ccccn1,94.9%
16,CC(C)(C)N1CCC1C(N)=O (stereo not drawn),48.7%
17,CC(C)(C)n1cc(-c2ccnc(NCCCNS(=O)(=O)c3ccc(Cl)cc3)c2)c(-c2cccc(O)c2)n1,-20.5% (active)
18,O=C(Nc1ccc(NCCN2CCOCC2)nc1)c1ccc([N+](=O)[O-])cc1,105%
19,COc1cc(-c2ncn(/C=C\C(=O)OC(C)C)n2)cc(C(F)(F)F)c1,18.4%
20,O=C(NNC(=O)N1c2ccccc2C=Cc2ccccc21)c1ccccc1,103%

row,SMILES,growth
1,CC(C)(C)n1cc(-c2ccnc(NCCNS(=O)(=O)c3ccc(Cl)cc3)c2)c(-c2cccc(O)c2)n1,80.9%
2,Clc1ccccc1-c1nc2ccccc2[nH]1,54.4%
3,CC(C)(C)n1cc(-c2ccnc(NCCNS(=O)(=O)c3ccc(C(F)(F)F)cc3)c2)c(-c2cccc(O)c2)n1,72.2%
4,CC(=O)Oc1csc(N(C(C)=O)c2cc(C(=O)O)cc(C(=O)O)c2)n1,101%
5,COc1ccncc1S(=O)(=O)NC(=O)Nc1ccc(Cl)c(Cl)c1,89.6%
6,COc1ccc(-c2nc(/C=N/Nc3cc(C)nc4ccc(Cl)cc34)c(C)o2)cc1,-93.3% (active)
7,COc1ccc(C(=O)N2NC(=O)/C(=C/c3ccccc3F)N=C2c2ccccc2)cc1,108%
8,CCOC(=O)CC(=O)OC,101%
9,CN1C=CN(Cc2ccc(-c3ccccn3)nc2)[CH-]1.CN1C=CN(Cc2ccc(-c3ccccn3)nc2)[CH-]1.[Au+3],50.3%
10,COc1cccc(/C=C2\Oc3cc(OCCCN4CCCC4)ccc3C2=O)c1OC,94.9%
11,O=C1C(Cl)=C(Nc2ccccn2)C(=O)c2ccccc21,115%
12,Cc1ccc2[nH]c(=O)c3c(c2c1)Oc1ncn2nc(-c4ccco4)nc2c1C3c1ccc(Cl)cc1 (stereo not drawn),98.2%
13,COc1ccc(C2CC(c3ccc(OC)cc3OC)=NN2c2ccc(S(N)(=O)=O)cc2)cc1 (stereo not drawn),99.4%
14,c1ccc(-c2nnc(-c3ccccn3)s2)nc1,92.2%
15,Clc1cc2c(nn1)Nc1ccccc1S2,100%
16,O=[N+]([O-])c1cc(S(=O)(=O)Oc2ccccc2)ccc1Cl,66.8%
17,COc1cc(/C=N\NC(=O)CN2CCN(c3cc4c(cc3F)c(=O)c(C(=O)N/N=C/c3cc(OC)c(OC)c(OC)c3)cn4C3CC3)CC2)cc(OC)c1OC,19.6%
18,NC1=C(/C(N)=N/O)C(c2ccccc2)c2ccc3ccccc3c2O1 (stereo not drawn),29.6%
19,OCc1ncc(-c2ccccc2)s1,92.2%

# Test system: OVCAR-4 ovarian
# Assay: as above
# Details: 10 µM unless noted
row,SMILES,growth
1,O=C(NNC(=O)N1c2ccccc2C=Cc2ccccc21)c1ccc2ccccc2c1,91.8%
2,CCOC(=O)C1C(=O)C=C(c2ccc(OC)cc2)CC1c1sc(N(C)Cc2ccccc2)nc1Cl (stereo not drawn),78.2%
3,CCc1cnc(=S)n(-c2ccccc2)c1,135%
4,CCN(CC)c1ccc2[nH]c3c(C(N)=O)cc(=O)c(=O)c=3oc2c1,2.07% (active)
5,CC1(C)C(=O)/C(=C\c2ccc(C(F)(F)F)cc2)C[C@]2(C)[C@H]3CC[C@@H]4[C@H]5[C@H](C(=O)/C=C/c6ccc(C(F)(F)F)cc6)CC[C@]5(CO)CC[C@@]4(C)[C@]3(C)CC[C@@H]12,96.6%
6,O=[N+]([O-])c1ccc(Sc2ncccn2)c([N+](=O)[O-])c1,51.8%
7,CC(C)(C)OC(=O)NC(CSCc1ccccc1)C(=O)ON1C(=O)CCC1=O (stereo not drawn),121%
8,C/C(=C\c1ccc(OCC(=O)O)c(Cl)c1Cl)[N+](=O)[O-],114%
9,CC(C)CC1NC(C)(C)CO1 (stereo not drawn),111%
10,CC(NNC(C)c1ccccc1)c1ccccc1 (stereo not drawn),112%
11,CC(C)(C)n1cc(-c2ccnc(NCCCNS(=O)(=O)c3ccc(C(F)(F)F)cc3)c2)c(-c2cccc(O)c2)n1,41.7%
12,CC(C)(C)n1cc(-c2ccnc(NCCCNS(=O)(=O)c3ccc(Br)cc3)c2)c(-c2cccc(O)c2)n1,36.5%
13,Cn1cc(-c2cnc3ccc(NC(=O)Nc4ccc(F)c(Br)c4)cc3n2)cn1,10.7%
14,CC(C)(C)c1[nH]nc2c1C(c1cc3ccccc3[nH]c1=O)Nc1cc(C(=O)Nc3ccc(Cl)cc3)ccc1N2 (stereo not drawn),32.5%
15,O=C([O][Sn]([O]C(=O)c1ccccn1)([c]1ccccc1)[c]1ccccc1)c1ccccn1,81.3%
16,CC(C)(C)N1CCC1C(N)=O (stereo not drawn),104%
17,CC(C)(C)n1cc(-c2ccnc(NCCCNS(=O)(=O)c3ccc(Cl)cc3)c2)c(-c2cccc(O)c2)n1,23.4%
18,O=C(Nc1ccc(NCCN2CCOCC2)nc1)c1ccc([N+](=O)[O-])cc1,103%
19,COc1cc(-c2ncn(/C=C\C(=O)OC(C)C)n2)cc(C(F)(F)F)c1,0.627% (active)
20,O=C(NNC(=O)N1c2ccccc2C=Cc2ccccc21)c1ccccc1,103%

row,SMILES,growth
1,CC(C)(C)n1cc(-c2ccnc(NCCNS(=O)(=O)c3ccc(Cl)cc3)c2)c(-c2cccc(O)c2)n1,53.5%
2,Clc1ccccc1-c1nc2ccccc2[nH]1,96.9%
3,CC(C)(C)n1cc(-c2ccnc(NCCNS(=O)(=O)c3ccc(C(F)(F)F)cc3)c2)c(-c2cccc(O)c2)n1,50.5%
4,CC(=O)Oc1csc(N(C(C)=O)c2cc(C(=O)O)cc(C(=O)O)c2)n1,90.4%
5,COc1ccncc1S(=O)(=O)NC(=O)Nc1ccc(Cl)c(Cl)c1,95.7%
6,COc1ccc(-c2nc(/C=N/Nc3cc(C)nc4ccc(Cl)cc34)c(C)o2)cc1,-95.3% (active)
7,COc1ccc(C(=O)N2NC(=O)/C(=C/c3ccccc3F)N=C2c2ccccc2)cc1,106%
8,CCOC(=O)CC(=O)OC,100%
9,CN1C=CN(Cc2ccc(-c3ccccn3)nc2)[CH-]1.CN1C=CN(Cc2ccc(-c3ccccn3)nc2)[CH-]1.[Au+3],6.08% (active)
10,COc1cccc(/C=C2\Oc3cc(OCCCN4CCCC4)ccc3C2=O)c1OC,99.9%
11,O=C1C(Cl)=C(Nc2ccccn2)C(=O)c2ccccc21,30.2%
12,Cc1ccc2[nH]c(=O)c3c(c2c1)Oc1ncn2nc(-c4ccco4)nc2c1C3c1ccc(Cl)cc1 (stereo not drawn),87.9%
13,COc1ccc(C2CC(c3ccc(OC)cc3OC)=NN2c2ccc(S(N)(=O)=O)cc2)cc1 (stereo not drawn),80.2%
14,c1ccc(-c2nnc(-c3ccccn3)s2)nc1,91.5%
15,Clc1cc2c(nn1)Nc1ccccc1S2,95.3%
16,O=[N+]([O-])c1cc(S(=O)(=O)Oc2ccccc2)ccc1Cl,-28.4% (active)
17,COc1cc(/C=N\NC(=O)CN2CCN(c3cc4c(cc3F)c(=O)c(C(=O)N/N=C/c3cc(OC)c(OC)c(OC)c3)cn4C3CC3)CC2)cc(OC)c1OC,-17.7% (active)
18,NC1=C(/C(N)=N/O)C(c2ccccc2)c2ccc3ccccc3c2O1 (stereo not drawn),47.5%
19,OCc1ncc(-c2ccccc2)s1,97.5%
